# Sampled rows, rich in hits. Any-hit rate of the full collection: about 3%.
# IP6K1 inhibitor: inhibitors of human IP6K1; 140,000 tested, 0.81% active; IP6K1 kinase, ADP-Glo luminescence, 2 h; hits give low values; Q92551; AID 1645851; activity change, % (series mostly up to about 58 µM); in the data active = activity change below about -25%; note: % is set by controls: 0 for no effect and ±100 for the full control effect
# Target sequence (Q92551 whole entry, looked up): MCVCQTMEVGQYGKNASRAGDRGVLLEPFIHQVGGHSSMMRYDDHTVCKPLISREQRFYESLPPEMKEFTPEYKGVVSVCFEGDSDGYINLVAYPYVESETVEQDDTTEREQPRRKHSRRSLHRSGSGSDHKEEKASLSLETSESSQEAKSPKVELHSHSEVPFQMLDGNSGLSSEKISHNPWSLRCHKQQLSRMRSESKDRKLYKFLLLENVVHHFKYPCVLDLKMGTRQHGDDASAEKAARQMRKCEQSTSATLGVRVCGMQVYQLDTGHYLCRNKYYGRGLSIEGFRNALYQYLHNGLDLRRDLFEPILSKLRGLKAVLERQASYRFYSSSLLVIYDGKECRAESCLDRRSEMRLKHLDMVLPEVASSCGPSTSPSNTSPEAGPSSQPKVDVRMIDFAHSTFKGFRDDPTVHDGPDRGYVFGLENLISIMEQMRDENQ
#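 ADP-Glo luminescence measures ADP made by human IP6K1 during a 2 h RT reaction with ATP/IP6 (mix at 1.3 mM/130 uM); top library doses 57.5 and 19.1 uM final.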
# KDM5B inh: inhibitors of human KDM5B histone demethylase. AID 1347165. Potency, µM (titrated, usually from 57.7 µM), hits mostly inhibitors. 220,000 tested, 2.6% active. KDM5B demethylase, FDH-coupled NADH fluorescence (FDH is formaldehyde dehydrogenase). Q9UGL1; note: potency is the fitted concentration of half-maximal effect; 0% is about no effect; nearly all actives have a fitted effect of over 70% in size
#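 Coupled FDH/NAD⁺ fluorescence readout. KDM5BΔAP 200 nM final; compound titration, 10 min RT preincubation; substrate mix 12.5 µM H3K4me3, 25 µM 2-OG, 50 µM Fe(II), 100 µM ascorbate, 0.25 mM NAD⁺, 0.25 U/mL FDH; ΔRFU over 30 min.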
# SNCA viab count: counter-screen for SNCA expression inhibitors: cell viability; Potency, µM (doses to about 57.1 µM), inactives show at the top dose activity change, negative = cytotoxicity, usual class: cytotoxic; 150,000 tested, 0.12% active; HEK-293-SNCA-luc viability, GF-AFC fluorescence, 24 h;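 note: potency is the fitted concentration of half-maximal effect; 0% = DMSO-treated cells and -100% = medium-only wells without cells; nearly all actives have a fitted effect of over 30% in size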
#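 Cytotoxicity counterscreen: after 24 h compound treatment of genome-edited SNCA-luciferase HEK-293 cells, live-cell protease substrate GF-AFC read by fluorescence after 30 min; activity scaled between DMSO (0%) and medium-only (-100%), curves Hill-fitted.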
# SNCA expr inhib: SNCA gene expression inhibition; HEK-293 SNCA-luciferase knock-in, luminescence, 24 h; 140,000 tested, 0.17% active; Potency, µM (highest dose often 57.2 µM), inactives show at the top dose activity change, negative = inhibition, hits mostly inhibitors;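 note: potency is the fitted concentration of half-maximal effect; plate controls were DMSO cells for no effect and cell-free wells for full effect; nearly all actives have a fitted effect of over 45% in size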
# Numbers without * were called inactive; i = inactive; ? = inconclusive; . = no result shown; ! = repeats disagree; [ ] = another dose, or the depositor's remark. Unless noted, calls come from the whole dose curve; as a rule, active = well fitted curve in the direction sought with a large enough effect; inconclusive = small, poorly fitted or top-dose-only effect, or another doubt; inactive = no such curve, though single readings can be large; an effect the other way counts as inactive or inconclusive.
SMILES,IP6K1 inhibitor,KDM5B inh,SNCA viab count,SNCA expr inhib
CC1(C)NC(=O)N(CCC(=O)N2CCc3c(nc4cc(-c5ccccc5)[nH]n4c3=O)C2)C1=O,6,28µM*,-6%,-2%
CN(C)Cc1nnc(C2CC(NC(=O)c3nc4ccccc4[nH]3)C2)n1C (stereo not drawn),21,22µM*,8%,11%
O=C1CC2(CCN(CC3CC3)CC2)Oc2cc(Cl)ccc21,0,?,-6%[87.6 µM],60%[87.6 µM]
Cn1ncc2c(C(=O)NC3Cc4ccccc4C3)cc(-c3ccccc3C(F)(F)F)nc21,4,.,.,.
Cc1cccc(C(CC(=O)Nc2cccc(-c3ccno3)c2)n2cccc2)c1 (stereo not drawn),.,i,.,.
N#Cc1ccc(CN2C[C@@H]3OCC(=O)N(CC(N)=O)[C@@H]3C2)cc1,-5,35µM*,-2%[87.6 µM],-23%[87.6 µM]
COc1ccc(OCC2(C)COc3ccc(C(=O)NC4CCC(O)CC4)cc3N2)cc1 (stereo not drawn),-15,32µM*,?,?
CC(C)CC(=O)NC1CCN(c2cn[nH]c(=O)c2)CC1,-1,i,?,30%
C[C@@H](NC(=O)NC(C)(C)C)c1onc(-c2ccc(F)cc2)c1C(=O)O,19,i,-2%[87.6 µM],?
COc1cccc(Oc2c(C(F)(F)F)oc3cc(OC(C)=O)ccc3c2=O)c1,.,i,.,.
Cc1ccccc1Cc1c(C)nc2c(C(=O)N3CCC(Cc4nncn4CC4CC4)CC3)cnn2c1C,16,25µM*,-11%,2%
O=C(Cc1cccc2ccccc12)Nc1cccc2ncccc12,.,i,.,.
CC(=O)N1CCC(Nc2cc(-c3ccc(Cl)cc3)nc3c(C)noc23)CC1,-10,i,-21%[87.6 µM],-22%[87.6 µM]
Cc1c(-c2ccccc2F)[nH]c2ccc(CNC(=O)C3CCCN(C(N)=O)C3)cc12 (stereo not drawn),26,28µM*,-13%,5%
COc1cc(-c2onc(C)c2C(=O)NCC2CCCO2)cc(OC)c1OC (stereo not drawn),36,28µM*,-11%,6%
O=C1COc2ccc(Nc3ccccc3)nc2CN1CCOc1ccccc1,-8,40µM*,-13%[87.6 µM],-15%[87.6 µM]
CCC(C)NC(=O)CCNC(=O)c1ccc2nc(C)c(C)nc2c1 (stereo not drawn),.,i,.,.
CN(C)C[C@@H]1CN(c2ncccn2)C[C@H]1NC(=O)Cc1cccc(Cl)c1,12,?,-5%,-1%
CC(NC(=O)C1CCCCC1C(F)(F)F)C12CC3CC(CC(C3)C1)C2 (stereo not drawn),.,i,.,.
COc1ccccc1N1CCN(c2nc3c(S(=O)(=O)c4ccc(C)c(C)c4)nnn3c3ccc(Cl)cc23)CC1,-28*,?,-5%,-3%
CCCOc1nccnc1NC1CCN(C(=O)c2ccncc2)CC1,-1,28µM*,6%,-30%
COc1cccc(-c2cn3c(n2)N(C(=O)Cn2ccnc2)CCC3)c1,2,i,9%,71%
Cc1nn2c(c1-c1ccccc1-c1ccccc1)N(CCC(C)C)CCC2,-9,6.3µM*,?,1.1µM*
CCCCn1c(=O)c(C(=O)NCCc2ccccc2)nc2cccnc21,5,.,-4%,-24%
COCCNC(=O)c1cc(-c2ccco2)nc2ccccc12,.,i,.,.
SMILES,IP6K1 inhibitor,KDM5B inh,SNCA viab count,SNCA expr inhib
Cn1cc2c3c(cccc31)CN(C(=O)C1CCC1)CC2,3,32µM*,21%,-24%
COc1ccc(C2Cn3nnc(C(=O)N4CCN(C(=O)Cc5ccccc5C)CC4)c3CO2)cc1 (stereo not drawn),3,i,-4%,-24%
c1cc(Cn2ccc3c(N4CCOCC4)nc(-c4ccc5cn[nH]c5c4)cc32)ccn1,-6,35µM*,0%[87.6 µM],-23%[87.6 µM]
O=C(NCc1ccc(Cn2cccn2)cc1)c1cn[nH]c1-c1ccccc1,.,i,.,.
O=C(c1ccncc1)N1CCC2(CC1)CN(c1ncccn1)CC2CO (stereo not drawn),4,22µM*,3%,-3%
COc1ccc2c(c1)CN(Cc1ccccc1)C(=O)CCN2C(=O)C1CCC1,-4,.,.,.
CCOc1nccnc1NC1CCN(C(=O)c2cccs2)CC1,-5,?,2%,23%
COc1ccc(-c2cc3c(=O)n(CCNC(=O)c4ccc(N(C)C)cc4)ccn3n2)cc1,-9,25µM*,-5%,59%
CCC1Oc2ccc(NC(=O)c3ccc(OC)c(OC)c3)cc2CN(Cc2ccc(Cl)cc2)C1=O (stereo not drawn),-16,28µM*,?,?
Cc1ccc(-c2ccc3nnc(CNC(=O)c4ccoc4)n3n2)cc1C,-2,16µM*,1%,31%
O=C(Nc1noc2ccccc12)c1cccc(F)c1,1,?,11%,-41%
c1ccc(CN2CCn3c(nnc3C3CCCNC3)C2)cc1 (stereo not drawn),6,i,-1%,-27%
CN(C)C[C@@H]1CN(c2ncccn2)C[C@H]1NC(=O)COc1ccc(F)cc1,6,?,-12%,-12%
Cc1nn2c(c1-c1ccccc1-c1ccccc1)N(Cc1ccccc1)CCC2,-2,32µM*,?,?
COc1ncccc1-c1cnc2[nH]cc(CC(=O)Nc3cccc(Cl)c3)c2c1,28,32µM*,?,13%[87.6 µM]
CNC(=O)c1cc(C2CC2)nc2c1c(C1CCCN([S+](=O)([O-])c3cccs3)C1)nn2C (stereo not drawn),7,.,.,.
O=C(O)Cn1ccc2cc(OCCc3cccc(-c4ccccc4)c3)cnc21,-15,?,5%[87.6 µM],1%[87.6 µM]
Cc1ccsc1CNCCCN(C)C,.,i,.,.
Cc1ccccc1OCCN(C)C(=O)Cc1c[nH]c2ccccc12,.,i,.,.
O=C1NCCCc2[nH]c(-c3cc(-c4cccc(F)c4)no3)nc21,13,?,2%,16%
Cc1c(Br)c(C(F)(F)F)nn1C(C)C(=O)N1CCN2CCCC2C1 (stereo not drawn),.,i,.,.
Cc1cccc(C)c1-c1nc(C(=O)N(C)C)n2ccccc12,30,40µM*,0%[87.6 µM],-1%[87.6 µM]
O=C(NC1CCCN(c2ccc3nnc(-c4ccccc4)n3n2)C1)c1ccccn1 (stereo not drawn),-6,.,.,.
CCOC(=O)CN1CCN(C(=O)CCc2cc3ccc(C)cc3[nH]c2=O)CC1,38,25µM*,6%,-12%
COc1ccccc1-c1ccc2ncnc(NC3CCNCC3)c2c1,.,.,6%,20%
SMILES,IP6K1 inhibitor,KDM5B inh,SNCA viab count,SNCA expr inhib
Cc1ccc(CCNc2ncncc2-c2nc(-c3ccccc3)no2)cc1,-9,32µM*,30%,23%
CCn1c(=O)c2c(cc(C)n2C)n(CC(=O)Nc2ccccc2C)c1=O,13,i,-14%,-14%
Cn1cc2c3c(cccc31)CN(C(=O)Cc1ccccc1F)CC2,31,28µM*,?,?
COc1cccc(-c2nc(-c3nnn4c3COC(c3ccc(Cl)cc3)C4)no2)c1OC (stereo not drawn),0,25µM*,7%,17%
COc1ccc(OC)c(NC(=O)c2cc3c(N4CCSCC4)nc(C)cn3n2)c1,3,i,9%,3%
Cc1cc2c(-c3cccc(O)c3)nc(-c3c(C)noc3C)cc2[nH]1,-13,i,-10%[87.6 µM],74%[87.6 µM]
OC1(CN2CCCCC2)CCN(c2cccc(C(F)(F)F)n2)C1 (stereo not drawn),-4,28µM*,16%,-3%
COc1ccc(CNC(=O)C2=C(c3ccccc3)c3cc(Cl)ccc3S(=O)(=O)N2C)c(OC)c1,.,i,.,.
Fc1ccc(-c2noc([C@@H]3Cc4nc[nH]c4CN3Cc3ccccc3)n2)cc1Cl,0,35µM*,-7%[87.6 µM],47%[87.6 µM]
COc1ccc(-c2ccc3nnc(CNC(=O)c4ccoc4)n3n2)cc1,-8,32µM*,9%,35%

# Screening results (PubChem)
